The values that follow come from PubChem BioAssay (NCI).

Each structure is given as a SMILES string. About 83,000 compounds went through this panel and 20% of them were active in at least one assay; those are over-represented in the sample as a whole.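 Method: cells in 96-well plates; compound added at one concentration; 48 h incubation; percent growth measured; values under 10 scored active.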 The source made the active and inactive calls.

This assay deals with MDA-MB-468 breast. Nature of the assay: NCI-60 one-dose screen, 48 h (100 = growth as untreated, 0 = no growth, -100 = all killed). The conditions noted are these: 10 µM unless noted.
On to `N#CC1=C(Nc2ccccc2Cl)SC(c2ccccc2O)NC1=O` (stereo not given), for which the growth was 122% (inactive). With `C1CCC(N2CN3c4nonc4N4CN(C5CCCCC5)CN5c6nonc6N(C2)C3C45)CC1` (stereo not given), the growth is 99.5% (inactive). As for `CCN(CC)c1ccc(N=Nc2cc(Cl)ccc2Cl)c(NC(=O)CCC(=O)O)c1`, the figure is 107% (inactive). On to `COc1ccc(-c2nnc(COc3ccc(NC(=O)Nc4ccccc4)cc3F)o2)cc1`, for which the growth was 86.9% (inactive). With `Cc1cc2ccccc2nc1-c1ccccc1F`, the growth was 105% (inactive). Take `Cc1cc(=O)n2n1-c1ccc(Cl)cc1NC(=O)C2`: the growth is 101% (inactive). Consider `COC1C(O)CC(OC2CC(OC3CC(O[C@@H]4C(=O)c5c(cc6cc(OC7CC(OC8CC(O)C(O)C(C)O8)C(O)C(C)O7)c(C)c(O)c6c5O)CC4[C@H](OC)C(=O)C(C)=O)OC(C)C3O)OC(C)C2O)OC1C` (stereo not given in full), for which the growth was -64.7% (active).

Regarding `CCCCCCCCCCCCNCCCc1ccccc1`, the growth is 13% (inactive). For `CCOC(=O)C/C(=N\Nc1cc(=O)[nH]c2ccc(C)cc12)C(=O)OCC`, the growth was 91.1% (inactive). As for `CCn1c(SCC(=O)Nc2cc(C(F)(F)F)ccc2Cl)nc2ccccc2c1=O`, the figure is 50.3% (inactive). Regarding `O=C(Cc1ccccc1)Nc1nc(O)c(/C=C2\C(=O)C=Cc3ccccc32)s1`, the growth is 95.9% (inactive).

With `C=CCn1c(SCC(=O)Nc2ccc(C(=O)/C=C/c3ccc(Cl)cc3)cc2)nnc1-c1cc(OC)c(OC)c(OC)c1`, the growth was 79% (inactive). Take `O=C(N/N=C/c1ccccc1O)c1ccccc1O`: the growth is 17% (inactive). Take `O=C1NC(=O)[C@@H](c2cn3c4c(cccc24)CCC3)[C@@H]1c1c[nH]c2ccccc12`: the growth is -0.826% (active). The figure for `O=C(N/N=C/c1ccccc1O)C(=O)Nc1ccc(F)cc1` is 33% (inactive); for `O=C(CSc1nc2ccccc2c(=O)n1-c1ccccc1)Nc1cccc(C(=O)/C=C/c2ccccc2)c1` it is 91.3% (inactive). For `CC1=C(C(=O)/C=C/c2ccc(N(C)C)cc2)C(c2ccccc2)NC(=S)N1` (stereo not given), the growth was 102% (inactive). Regarding `COc1cccc2c1C(=O)c1c(O)c3c(c(O)c1C2=O)C[C@@](O)(C(=O)CO)C[C@@H]3O[C@H]1C[C@H](N)[C@@H](O)[C@H](C)O1`, the growth is -57% (active). Consider `Fc1ccc(-c2nn(-c3ccccc3)cc2-c2nc3ccccc3o2)cc1`, for which the growth was -21.2% (active). Consider `OC(CN1CCCC2CCCCC21)c1cc2ccccc2c2ccccc12` (stereo not given), for which the growth was -24.4% (active). The figure for `COc1nc2ccccc2cc1/C=[N+](\[O-])c1ccccc1` is 88.6% (inactive); for `COc1ccc(C2CC(c3ccccc3)=NN2C(=O)c2cc(OC)c(OC)c(OC)c2)cc1O` (stereo not given) it is 41.3% (inactive); for `COc1cc(Cn2ccc3c2-c2oncc2CC3)cc(OC)c1` it is 10.9% (inactive). On to `CC(C)(C)OC(=O)N1CCN(c2ccc(N)cc2)C(=O)C1`, for which the growth is 111% (inactive). Consider `CC(=O)c1cccc(Nc2ncnc3ccc(NC(=O)c4ccco4)cc23)c1`, for which the growth is 60.2% (inactive). As for `COc1ccc2[nH]c(=O)c(/C=C/C(=O)/C=C/c3ccc(O)c(OC)c3)cc2c1`, the figure is -32.1% (active). For the compound `O=C(Nc1cccc2[nH]c(C(F)(F)F)nc12)c1ccc(F)cc1`, the growth was 65.6% (inactive). Turning to `C#Cc1cccc(NC(=O)c2ccccc2NC(=O)C=C)c1`, the growth is 70.9% [8.25 µM] (inactive).

In the case of `Cc1ccc(-c2cc3nc(C(Cl)Cl)nc(-c4cccnc4)n3n2)cc1`, the growth is -61.5% (active). For the compound `Cn1c(=O)c2c(nc(Br)n2CC(=O)Nc2ccc(F)cc2)n(C)c1=O`, the growth is 109% (inactive). With `Cc1ccc(S(=O)(=O)n2cc(-c3csc(-c4cn(C)c5ncccc45)n3)c3ccccc32)cc1`, the growth was 38.6% (inactive). The figure for `CC1=CC(=O)CC(C)(C)[C@@]1(O)/C=C/[C@@H](C)O` is 72.9% (inactive); for `Cc1ccc2c(c1)Oc1nc(N)c(C#N)c(N)c1C2Sc1ccc(F)cc1` (stereo not given) it is -72.6% (active); for `O=C(O)CSCc1nc2ccccc2[nH]1` it is 118% (inactive). The figure for `COc1cc2ccccc2cc1C(=O)NC(=S)Nc1ccc(-c2nc3ccccc3[nH]2)cc1` is 90.2% (inactive); for `C/C(=C(/c1ccc(O)cc1)c1ccc(OCCN2CCCC2)cc1)c1ccccc1` it is 34.7% (inactive).

For the compound `COc1cccc(-c2nnc(COc3ccc(-c4nc5ccc(C)cc5[nH]4)cc3OC)o2)c1`, the growth is 71% (inactive). As for `N#Cc1c2c([nH]c(=O)c1C(N)=O)CCCCC2`, the figure is 109% (inactive); as for `CC(=O)CSc1ncnc2nc[nH]c12`, 40.6% (inactive); as for `O=C(Nc1ccc(Cl)cc1F)c1ccccc1O`, 6.26% (active).
